The panel holds about 79,000 compounds, 15% with a hit somewhere; the sample as a whole holds those more often. Active and inactive are the calls of the source. Cut-off read from the data, not from the text of the source: active = growth inhibition above about 70%; inactive = the rest.
Key:
[1] = NCI Yeast Anticancer Drug Screen. Data for the wt1 strain (AID 149);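 note: 0% = growth of vehicle-treated wt1 cultures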; conditions: S. cerevisiae wt1 strain (SPY 50644) growth inhibition, stronger effect = higher value
Outline: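 The wt1 strain was treated with compounds, and growth was compared with vehicle-treated cultures to give inhibition.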

[2] = NCI Yeast Anticancer Drug Screen. Data for the rad50EPP+ strain (AID 151);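 note: 0% = growth of vehicle-treated control cultures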; conditions: S. cerevisiae rad50 mutant strain, stronger effect = higher value
Outline: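 Measured: growth inhibition of rad50EPP+ yeast. Reference: vehicle-treated controls. Screen uses strains with defined genetic alterations in DNA damage repair or cell cycle control.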

[3] = NCI Yeast Anticancer Drug Screen. Data for the mgt1 strain (AID 153); conditions: S. cerevisiae mgt1 mutant growth inhibition, stronger effect = higher value
Outline: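 Compounds were applied to mgt1 mutant yeast, and growth was then compared against vehicle-treated control cultures to give percent inhibition.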

[4] = NCI Yeast Anticancer Drug Screen. Data for the rad50 strain (AID 155);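 note: 0% = growth of vehicle-only cultures of the same strain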; conditions: S. cerevisiae rad50 strain growth inhibition, stronger effect = higher value
Outline: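 Cells are treated with compound, grown, and their growth is then scored against vehicle-only cultures of the same repair-deficient yeast strain.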

[5] = NCI Yeast Anticancer Drug Screen. Data for the mec2-1 strain (AID 157); conditions: S. cerevisiae mec2-1 strain, stronger effect = higher value
Outline: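 Compounds were applied to mec2-1 yeast cells. Their growth was then compared with that of vehicle-treated cultures to give growth inhibition.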

[6] = NCI Yeast Anticancer Drug Screen. Data for the sgs1 mgt1 strain (AID 161);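 note: 0% = growth of cultures given vehicle only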; conditions: S. cerevisiae sgs1 mgt1 strain, stronger effect = higher value
Outline: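 Compounds are added to genetically altered yeast, and growth is compared with cultures given vehicle alone to give percent inhibition.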

[7] = NCI Yeast Anticancer Drug Screen. Data for the CLN2oe strain (AID 163);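 note: 0% = growth of vehicle-only control cultures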; conditions: S. cerevisiae CLN2oe strain, stronger effect = higher value
Outline: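 Cells of an engineered yeast line with disturbed cell-cycle regulation are treated with compound. Inhibition of growth is then calculated relative to the vehicle-treated reference.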

[8] = NCI Yeast Anticancer Drug Screen. Data for the cln2 rad14 strain (AID 165);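 note: 0% = growth equal to vehicle treated cultures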; conditions: S. cerevisiae cln2 rad14 strain, stronger effect = higher value
Outline: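 Strain: cln2 rad14 yeast, altered in cell cycle control and DNA damage repair. Read-out: growth inhibition vs vehicle.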

[9] = NCI Yeast Anticancer Drug Screen. Data for the bub3 strain (AID 167); conditions: S. cerevisiae bub3 mutant strain, stronger effect = higher value
Outline: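 Part of a panel of yeast mutants defective in DNA damage repair or cell cycle regulation. Each strain is grown with compound, and inhibition is calculated relative to solvent-treated cultures.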

[10] = NCI Yeast Anticancer Drug Screen. Data for the mlh1 strain (AID 171);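 note: 0% = growth of vehicle-treated control cultures of the same strain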; conditions: S. cerevisiae mlh1 strain growth inhibition, stronger effect = higher value
Outline: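 Test agents were incubated with yeast bearing a defined DNA damage repair or cell cycle control alteration; values are growth inhibition normalised to vehicle-treated cultures.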

[11] = NCI Yeast Anticancer Drug Screen. Data for the sgs1 strain (AID 173);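 note: 0% = growth of vehicle-only control cultures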; conditions: S. cerevisiae sgs1 mutant, stronger effect = higher value
Outline: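 Strain with an altered DNA repair or cell cycle pathway exposed to compound. Growth then measured. Value = inhibition versus vehicle control.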

[12] = NCI Yeast Anticancer Drug Screen. Data for the mlh1 rad18 strain (AID 175); conditions: S. cerevisiae mlh1 rad18 strain growth inhibition, stronger effect = higher value
Outline: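 A repair-deficient yeast strain is exposed to test compound, and growth is scored relative to vehicle-treated controls.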

[13] = NCI Yeast Anticancer Drug Screen. Data for the rad18 strain (AID 177); conditions: S. cerevisiae rad18 mutant growth inhibition, stronger effect = higher value
Outline: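 DNA-repair-defective yeast; compound treatment; growth inhibition scored against vehicle.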

[14] = NCI Yeast Anticancer Drug Screen. Data for the rad14 strain (AID 159);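 note: 0% = growth of vehicle-treated control cultures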; conditions: S. cerevisiae rad14 strain growth inhibition, stronger effect = higher value
Outline: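 Readout: yeast growth inhibition, referenced to vehicle-only cultures. Strain bears a defined alteration in DNA damage repair.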

[15] = NCI Yeast Anticancer Drug Screen. Data for the wt2 strain (AID 169);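 note: 0% = growth of vehicle-treated yeast cultures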; conditions: S. cerevisiae wt2 strain growth inhibition, stronger effect = higher value
Outline: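 Growth of compound-treated yeast is measured and expressed as inhibition relative to vehicle-only controls.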

[16] = at 5.0 µM (retest, dose inferred, filed as 0.5)
[17] = at 50.0 µM (retest, dose inferred, filed as 5.0)

Measured: growth inhibition

CC[C@@]1(O)C(=O)OCc2c1cc1n(c2=O)Cc2cc3c(NC(=O)CN)cccc3nc2-1
inactive: [1]; at 1.2 µM 1% | [1]; at 3.7 µM -1% | [1]; at 11.0 µM -2% | [1]; at 33.0 µM -3% | [1]; at 100.0 µM 0% | [2]; at 1.2 µM -4% | [2]; at 3.7 µM 2% | [2]; at 11.0 µM 6% | [2]; at 33.0 µM 19% | [2]; at 100.0 µM 49% | [3]; at 1.2 µM -3% | [3]; at 3.7 µM 1% | [3]; at 11.0 µM 0% | [3]; at 33.0 µM -1% | [3]; at 100.0 µM -3% | [4]; at 1.2 µM 8% | [4]; at 3.7 µM 21% | [4]; [16] 1% | [4]; at 11.0 µM 54% | [5]; at 1.2 µM -3% | [5]; at 3.7 µM -4% | [5]; [16] -9% | [5]; at 11.0 µM -3% | [5]; at 33.0 µM 1% | [5]; [17] -5% | [5]; at 50.0 µM -11.8% | [5]; at 100.0 µM 19% | [6]; [16] -11% | [6]; [17] -3% | [6]; at 50.0 µM -1.65% | [7]; at 1.2 µM 0% | [7]; at 3.7 µM -2% | [7]; at 11.0 µM -1% | [7]; at 33.0 µM -2% | [7]; at 100.0 µM 0% | [8]; [16] -35% | [8]; [17] -26% | [8]; at 50.0 µM 26.9% | [9]; at 1.2 µM -12% | [9]; at 3.7 µM -6% | [9]; [16] -19% | [9]; at 11.0 µM 8% | [9]; at 33.0 µM 7% | [9]; [17] -3% | [9]; at 50.0 µM 8.3% | [9]; at 100.0 µM -6% | [10]; at 1.2 µM -5% | [10]; at 3.7 µM -3% | [10]; at 11.0 µM -3% | [10]; at 33.0 µM -6% | [10]; at 100.0 µM 2% | [11]; at 1.2 µM -2% | [11]; at 3.7 µM -3% | [11]; at 11.0 µM -2% | [11]; at 33.0 µM -1% | [11]; at 100.0 µM 7% | [12]; [16] -12% | [12]; [17] -9% | [12]; at 50.0 µM -0.55% | [13]; at 1.2 µM -18% | [13]; at 3.7 µM -6% | [13]; at 11.0 µM -19% | [13]; at 33.0 µM -8% | [13]; at 100.0 µM -10%
active: [4]; at 33.0 µM 79% | [4]; [17] 72% | [4]; at 50.0 µM 88.2% | [4]; at 100.0 µM 88%

C/C(=N\N=C(N)N)C(CN1CCOCC1)C(c1ccccc1)c1c(O)c2ccccc2oc1=O (stereo unspecified)
inactive: [1]; at 1.2 µM 2% | [1]; at 3.7 µM -2% | [1]; at 11.0 µM -3% | [1]; at 33.0 µM 3% | [1]; at 100.0 µM 42% | [2]; at 1.2 µM -6% | [2]; at 3.7 µM -3% | [2]; at 11.0 µM -6% | [2]; at 33.0 µM -3% | [2]; at 100.0 µM 10% | [3]; at 1.2 µM 1% | [3]; at 3.7 µM -2% | [3]; at 11.0 µM 0% | [3]; at 33.0 µM 37% | [3]; at 100.0 µM 48% | [4]; at 1.2 µM 3% | [4]; at 3.7 µM 5% | [4]; at 11.0 µM -15% | [4]; at 33.0 µM 21% | [5]; at 1.2 µM 1% | [5]; at 3.7 µM 1% | [5]; [16] 59% | [5]; at 11.0 µM -3% | [5]; at 33.0 µM 8% | [5]; [17] 59% | [5]; at 100.0 µM 51% | [14]; at 1.2 µM 4% | [14]; at 3.7 µM 1% | [14]; at 11.0 µM -2% | [14]; at 33.0 µM 6% | [7]; at 1.2 µM 0% | [7]; at 3.7 µM 7% | [7]; at 11.0 µM 2% | [7]; at 33.0 µM 18% | [7]; at 100.0 µM 48% | [8]; [16] 7% | [8]; [17] 7% | [9]; at 1.2 µM 5% | [9]; at 3.7 µM 4% | [9]; [16] 31% | [9]; at 11.0 µM 18% | [9]; at 33.0 µM 47% | [9]; [17] 31% | [9]; at 100.0 µM 43% | [15]; at 1.2 µM -1% | [15]; at 3.7 µM 0% | [15]; at 11.0 µM 0% | [15]; at 33.0 µM 35% | [10]; at 1.2 µM -2% | [10]; at 3.7 µM -8% | [10]; at 11.0 µM -7% | [10]; at 33.0 µM 40% | [11]; at 1.2 µM -1% | [11]; at 3.7 µM -3% | [11]; at 11.0 µM 0% | [11]; at 33.0 µM 42% | [12]; [16] 57% | [12]; [17] 57% | [12]; at 50.0 µM 49.2% | [13]; at 1.2 µM -3% | [13]; at 3.7 µM -9% | [13]; at 11.0 µM -12% | [13]; at 33.0 µM 13%
active: [4]; [16] 78% | [4]; [17] 78% | [4]; at 50.0 µM 86.5% | [4]; at 100.0 µM 94% | [5]; at 50.0 µM 80.7% | [14]; at 100.0 µM 93% | [6]; [16] 88% | [6]; [17] 88% | [6]; at 50.0 µM 86% | [8]; at 50.0 µM 85.5% | [9]; at 50.0 µM 77.8% | [15]; at 100.0 µM 95% | [10]; at 100.0 µM 96% | [11]; at 100.0 µM 97% | [13]; at 100.0 µM 93%

Reference: PubChem BioAssay (NCI)
